TRb SRC2 PPI – disrupts binding of human TR beta to SRC2 | P10828 | TRbeta-SRC2 peptide binding, fluorescence polarization; receptor liganded with 1 µM T3 | Potency, µM (top dose mostly 106 µM), for inactives: at the highest dose activity change, negative = inhibition, most hits filed as inhibitors | actives 0.065% (n = 280,000) | AID 1469;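 also: plate controls were bound peptide for no effect and peptide without receptor for full effect; nearly all actives have a fitted effect of over 50% in size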
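Read-out is fluorescence polarization (555 nm excitation, 632 nm emission) of a Texas Red SRC2 coactivator peptide; loss of signal reflects blocked binding to human TRb ligand-binding domain in the presence of 1 uM T3.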
Tau fluor counter – counter-screen for tau fibril formation inhibitors; tau K18 P301L Alexa594 fluorescence, heparin fibrillization; Potency, µM (series often up to 57.7 µM), inactives show at the top dose activity change, negative = decrease; actives 0.93% (n = 280,000); also: nearly all actives have a fitted effect of over 55% in size
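Human tau K18 P301L (15 uM unlabeled, 0.24 uM Alexa 594-labeled) in 100 mM sodium acetate pH 7 with 20 uM heparin, 6 hr at 37 C. ThT 30 uM added, 1 hr ambient; Alexa 594 FP and total fluorescence read at 555/632 nm.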
Tau fibril ThT – inhibitors of human tau fibril formation, thioflavin T binding; actives 2.1% (n = 270,000); AID 1460; P10636; recombinant tau K18 P301L (four-repeat tau fragment), heparin-induced fibrillization, ThT fluorescence; Potency, µM (doses to about 57.4 µM), for inactives: top-dose activity, negative = inhibition, usual class: inhibitors; also: nearly all actives have a fitted effect of over 55% in size
Target sequence (P10636 561-689 P618L limits assumed): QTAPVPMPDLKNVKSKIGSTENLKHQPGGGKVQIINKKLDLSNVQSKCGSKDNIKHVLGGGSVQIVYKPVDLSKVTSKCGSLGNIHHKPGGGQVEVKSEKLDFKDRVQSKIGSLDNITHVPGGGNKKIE
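Heparin-induced (20 uM) aggregation of recombinant human K18 P301L tau, 15 uM unlabeled with 0.24 uM labeled, pH 7 acetate buffer, 6 hr at 37 C with compound. Fibrils quantified by 30 uM ThT fluorescence after 1 hr ambient incubation.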
GoLoco inh red – RGS12 GoLoco-Gai1 interaction inhibition. actives 0.44% (n = 230,000). Potency, µM (doses to about 61.6 µM), for the others: at the highest dose activity, negative = inhibition, actives largely listed as inhibitors. P63096. Gai1:RGS12 GoLoco peptide FP, rhodamine, 10 min; active = well fitted inhibition curve with a large enough effect, not every such curve was filed as active; inactive = no such curve, though single readings can be large or run the other way; also: nearly all actives have a fitted effect of over 30% in size
Target sequence (P63096 whole entry, looked up): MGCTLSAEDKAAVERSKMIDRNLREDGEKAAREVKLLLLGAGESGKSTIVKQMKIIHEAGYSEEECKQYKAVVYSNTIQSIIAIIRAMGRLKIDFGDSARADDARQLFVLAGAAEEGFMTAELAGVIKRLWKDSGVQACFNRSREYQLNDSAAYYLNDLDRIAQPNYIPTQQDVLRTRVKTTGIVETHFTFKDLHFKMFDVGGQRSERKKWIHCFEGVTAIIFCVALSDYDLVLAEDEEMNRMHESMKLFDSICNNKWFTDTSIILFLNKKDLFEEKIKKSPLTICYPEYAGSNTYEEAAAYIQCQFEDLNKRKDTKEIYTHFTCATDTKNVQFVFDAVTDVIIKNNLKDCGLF
Tau fibril FP – tau fibrillization inhibition (FP); AID 1468; Potency, µM (doses to about 57.7 µM), without a hit: at the highest dose activity, negative = inhibition, actives largely listed as inhibitors; K18 P301L tau heparin fibrillization, Alexa594 FP, 6 h; actives 0.39% (n = 280,000); also: nearly all actives have a fitted effect of over 55% in size
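Compound effects on tau fibrillization are measured by Alexa 594 fluorescence polarization (ex 555, em 632 nm). K18 P301L tau is used at 15 uM with 0.24 uM labeled tracer, and 20 uM heparin induces aggregation over 6 hr at 37 C.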
TexasRed fluor – Texas Red fluorescence interference in TRb-SRC2 counter-screen | TRb/SRC2 Texas Red total fluorescence interference | Potency, µM (highest dose often 106 µM), for the others: at the top dose fluorescence change, negative = quenching | actives 0.29% (n = 280,000); active = well fitted curve in either direction with a large enough effect; inconclusive = small, poorly fitted or top-dose-only effect
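Human TRb ligand-binding domain at 0.6 uM with 20 nM Texas Red SRC2 peptide in Tris buffer containing 1 uM T3 and 5% DMSO, incubated with compound 5 h at ambient temperature. Total fluorescence (555/632 nm) calculated as parallel + 2 × perpendicular.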
* = called active by the depositor; ? = inconclusive; . = not tested or not shown; [ ] = remark or other dose. In the library only some 3.2% were active in any assay of this set; here they are far more common. Unless noted, calls follow the shape of the dose curve; as a rule, active = well fitted curve in the direction sought with a large enough effect; inconclusive = small, poorly fitted or top-dose-only effect, or another doubt; inactive = no such curve, though single readings can be large; an effect the other way counts as inactive or inconclusive. Unless noted, % is scaled to controls: 0 for no effect and ±100 for the full control effect; potency is read from the fitted curve at half-maximal effect.

SMILES | TRb SRC2 PPI | Tau fluor counter | Tau fibril ThT | GoLoco inh red | Tau fibril FP | TexasRed fluor
O=C(CN1CCCN(S(=O)(=O)c2ccc(Br)cc2)CC1)Nc1cccc(C(F)(F)F)c1 | 1.5% | -29.5% | -21.2% | . | -1.4% | -2.7%
COc1ccc(C2=C/C(=C\c3ccc(OC(C)=O)cc3)C(=O)O2)cc1 | 3.5% | -21.2% | ? | 4.2% | 14.0% | -3.6%
COc1ccc(CNc2ccnc(-c3ccc(N(C)C)cc3)n2)c(OC)c1 | . | . | . | -7.9% | . | .
CC1=NOC(=O)/C1=C/c1ccc(N(C)C)cc1 | -0.4% | -22.4% | ? | . | -5.9% | -0.6%
COc1ccc(OC)c(/C=C/C(=O)N2C(=O)c3cccc(N)c3C2=O)c1 | -7.3% | -18.0% | 14.1µM* | 5.7% | ? | -0.4%
COC(=O)[C@H](COC(C)(C)C)NC(=O)O[C@H]1C(=O)c2ccc(OC)cc2O[C@@H]1c1ccc2c(c1)OCO2 | -1.0% | -8.2% | -3.3% | 1.3% | -2.7% | -1.6%
COCCCNC(=O)c1ccc(-n2c(-c3ccccc3)cc3c2CCCCC3)cc1 | 4.4% | ? | -5.0% | . | 17.8µM* | -23.2%
O=C1/C(=C/c2ccc(F)cc2)CCC1C1CCCC1 (stereo unspecified) | -11.1% | -4.8% | -9.6% | -2.1% | -2.3% | -5.8%
Cc1nn(CCc2nc(-c3ccco3)cs2)c2[nH]c(=O)cc(C(F)(F)F)c12 | -23.7% | -16.5% | 25.1µM* | 4.2% | ? | -0.5%
COCCN=C1NN=C(c2ccc(NC(C)=O)cc2)CS1 | 0.0% | -27.2% | 28.2µM* | -9.9% | ? | 2.0%
Cc1ccc2nc(/C(C#N)=C\c3ccc(Oc4ccc([N+](=O)[O-])cn4)cc3)[nH]c2c1 | 2.0% | ? | 5.01µM* | 57.1% | 3.1% | -2.2%
Cc1ccc(C)c(N=Nc2ccc(O)c3ncccc23)c1 | -6.8% | -26.2% | ? | -0.8% | 14.7% | 0.9%
CO[C@@H]1COC(=O)C/C=C\[C@H](C)COC(=O)[C@H](C)NC(=O)C/C=C\[C@H]1C | 4.2%[11.2 µM] | -5.8%[11.6 µM] | -4.7%[11.5 µM] | . | -9.5%[11.6 µM] | -21.3%[11.2 µM]
COC(=O)C1=C(C)N(CC2CC2)C(=O)N[C@H]1CCc1ccccc1 | -0.1% | -5.7% | -5.2% | -3.4% | -8.8% | -2.7%
CCOCCCNC(=O)c1ccc(-n2c(-c3ccccc3)cc3c2CCCC3)cc1 | -7.1% | ? | ? | . | -6.1% | -1.6%
O=C(c1ccc(Cl)c([N+](=O)[O-])c1)N(Cc1cccc(Cl)c1)C1CCS(=O)(=O)C1 (stereo unspecified) | -13.3% | -7.6% | 1.7% | 6.0% | -4.5% | 112µM*[quencher]
O=C(c1ccccc1)c1ccc2nc(-c3ccc(NC(=O)c4ccccc4Br)cc3)[nH]c2c1 | 6.0% | ? | ? | 13.4% | ? | 0.7%
Cc1cccc(NC(=O)CSc2nnc(-c3ccco3)c(-c3ccco3)n2)c1 | 1.5%[53 µM] | ? | 14.1µM* | -4.2% | ? | -2.1%[53 µM]
N#CCCCN1C(=O)C(=C(C#N)C#N)c2ccccc21 | -0.9% | ? | 31.6µM* | 3.4% | ? | 1.6%
CCCCC1OC23CCCCC2C(C#N)(C#N)C1(C#N)C(=N)O3 (stereo unspecified) | 6.8% | 1.4% | 3.7% | 28.2µM* | 6.6% | 3.5%
CCCCC(CC)C1OCC(C[N+]2(C)CCOCC2)O1 (stereo unspecified) | 2.1% | 0.1% | 3.2% | 10µM* | -3.9% | ?
CCOC(=O)c1ccc(N2C(=O)c3[nH]nc(-c4ccc(C)cc4)c3C2c2cccc(F)c2)cc1 (stereo unspecified) | 0.3% | -22.9% | -3.2% | . | ? | -0.5%
CCCc1ccc(OCC(=O)Nc2sc3c(c2C(=O)OCC)CCC(C(C)(C)C)C3)cc1 (stereo unspecified) | ? | -1.0% | -9.1% | . | 2.4% | 10µM*[quencher]
O=C(Nc1cccc(NC(=O)c2cccs2)c1)c1ccc([N+](=O)[O-])o1 | -5.0% | 31.6µM*[quencher] | . | 1.1% | 14.2% | -1.5%
CCN=C1S/C(=C\c2ccc(N3CCOCC3)cc2C)C(=O)N1CC | -2.7% | -26.8% | -13.3% | 6.4% | 14.4% | -1.1%
SMILES | TRb SRC2 PPI | Tau fluor counter | Tau fibril ThT | GoLoco inh red | Tau fibril FP | TexasRed fluor
COc1cc(/C=C2\S/C(=N/S(=O)(=O)c3ccc(C)cc3)NC2=O)c([N+](=O)[O-])cc1OC | 6.5% | ? | 14.1µM* | -5.6% | ? | -20.3%
COc1cc(/C=C2\SC(=N)N(c3ccc4c(c3)OCO4)C2=O)cc(OC)c1O | -3.6% | ? | 3.16µM* | 30.0% | -8.8% | -1.6%
CN(C)c1ccc(/C=C2\SC(=O)N(CCc3nnc(N)s3)C2=O)cc1 | 7.3% | -21.4% | ? | 144.5% | 7.9% | 7.5%
CCOc1ccc2c(c1)C(C)=CC(C)(C)N2C(=O)Nc1ccccc1 | ? | ? | 28.2µM* | -0.5% | ? | -4.8%
C[C@@H]1C[C@](C)(C(=O)c2ccc3ccccc3c2)C=C1c1ccc2ccccc2c1 | 11.6% | -15.1% | ? | -5.3% | -2.8% | 0.0%
Cc1cc(C)c(S(=O)(=O)ON2C(=O)c3ccccc3C2=O)cc1C | -13.1%[53 µM] | -9.2% | ? | -8.5% | ? | 0.4%[53 µM]
Cc1nn(C)c2c1c(C(F)(F)F)cc(=O)n2C(C)C(=O)NCc1ccccc1Cl (stereo unspecified) | -20.9% | -11.9% | -11.9% | . | 5.4% | 316µM*[quencher]
COc1ccc(C2=NN(S(C)(=O)=O)C(c3cn(-c4ccccc4)nc3-c3cccs3)C2)cc1 (stereo unspecified) | 3.7% | ? | 8.1% | . | 20µM* | -1.9%
CC(N)=Nc1ccc([N+](=O)[O-])cc1 | 2.9% | -0.7% | 3.3% | -2.6% | -1.6% | -1.3%

Assay outcomes as filed in PubChem BioAssay.
